A short description of assay [1]: Cellular Toxicity (caspase-3) HepG2 (AID 654).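 Further: cells exposed to compound for 16 hours before reading; 0% = DMSO alone and 100% = caspase signal from 100 µM tamoxifen.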 The essentials:
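Caspase 3/7 activation is measured as a luminescence increase (aminoluciferin substrate) after 16 h compound exposure of human hepatocarcinoma HepG2 cells. AC50 values are Hill fits, scaled between DMSO baseline and 100 uM tamoxifen stimulation.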

A short description of assay [2]: Cellular Toxicity (caspase-3) Jurkat (AID 655).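 Further: cells exposed to compound for 16 h at 37 °C before reading.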 The essentials: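 Caspase 3/7 activation is scored as increased luminescence in Jurkat cells cultured with compound for 16 hours in complete medium. AC50 values come from Hill fits of qHTS concentration-response data normalized to DMSO and 100 uM tamoxifen controls.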
Assay [3] can be described thus: Cellular Toxicity (caspase-3) HUV-EC-C (AID 656). The essentials:
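Read-out: luminescence proportional to caspase 3/7 activity, measured 20 min after adding Caspase-Glo 3/7 reagent. Cells (HUV-EC-C) had received compound for 16 hr at 37°C. Increases relative to DMSO and 100 uM tamoxifen gave concentration-response AC50 values.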

Assay [4] is described as follows: Cellular Toxicity (caspase-3) SHSY5Y (AID 657). An outline of the steps:
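Cells plated and incubated 5 h at 37 °C, dosed over a concentration range, incubated 16 h, then given Caspase-Glo 3/7 reagent for 1 h at room temperature before luminescence reading. Staurosporine (10 uM) defined full stimulation.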

The nature of assay [5]: Cellular Toxicity (caspase-3) BJ (AID 658).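 Further: 0% = DMSO basal and 100% = 10 µM staurosporine.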 Conditions: Potency: caspase-3 activation. The essentials: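 qHTS, BJ fibroblasts, 1000 cells/well; 5 hr preincubation, 16 hr compound, 37 °C; Caspase-Glo 3/7 reagent, 1 hr RT; luminescence. DMSO = 0%, 10 uM staurosporine = 100%. Hill-equation AC50.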
Assay [6] is described as follows: Cellular Toxicity (caspase-3) MRC-5 (AID 659).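 Further: 0% = DMSO basal and 100% = 10 µM staurosporine.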 An outline of the steps: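 MRC-5 fibroblasts, 1500/well; 16 h cpd, 37 °C; Caspase-Glo 3/7, 1 h RT; lumi read. Norm: DMSO = 0%, 10 uM staurosporine = 100%. Hill-fit AC50 from qHTS conc-response.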
The nature of assay [7]: Cellular Toxicity (caspase-3) Mesangial (AID 660).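 Further: cells exposed to compound for 16 h before the caspase read.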 The essentials: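 Caspase 3/7 activation measured by Caspase-Glo 3/7 luminescence (20 min, room temperature) following 16 h exposure of mesangial cells (1000/well); AC50 from Hill-equation fit, normalized to DMSO and 100 uM tamoxifen.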
Assay [8] can be described thus: Cellular Toxicity (caspase-3) SK-N-SH (AID 661).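 Further: 0% = DMSO basal and 100% = 10 µM staurosporine.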 As to conditions: SK-N-SH caspase-3 activation, qHTS; caspase-3 activation: at 91.7 µM (top of the series), DMSO as zero, staurosporine as full. The essentials:
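Caspase 3/7 activation was read by luminogenic substrate cleavage after 16 hour treatment of SK-N-SH cells. Signal was scaled between DMSO and 10 uM staurosporine, and concentration-response data were fitted with the Hill equation for AC50.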
(In general: In qHTS, concentration-response curves come from the screen itself.)

Assay [9] in a line: Cellular Toxicity (caspase-3) H-4-II-E (AID 663).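 Further: cells exposed to compound for 16 hr before readout.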 The essentials: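 H-4-II-E rat hepatoma, 1500 cells/well, 5 hr settle at 37 °C; compound 16 hr, 37 °C, complete medium; Caspase-Glo 3/7, 20 min RT; luminescence. DMSO = 0%, 100 uM tamoxifen = 100%; Hill-equation AC50.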
Assay [10] in a line: Cellular Toxicity (caspase-3) Hek293 (AID 664).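 Further: cells exposed to compound for 16 h at 37 °C before readout.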 Conditions: HEK293 caspase-3 activation, DMSO = 0%, 100 µM tamoxifen = 100%; at 92.2 µM (top of the series). An outline of the steps:
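Concentration-response qHTS: caspase 3/7 activation measured by luminescent aminoluciferin substrate cleavage after 16 h compound exposure of Hek 293 cells. AC50 from Hill equation, with DMSO as basal and 100 uM tamoxifen as 100%.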

Assay [11] in a line: Cellular Toxicity (caspase-3) N2a (AID 665).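 Further: compound exposure lasted 16 h at 37 °C before readout.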 An outline of the steps: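 Caspase-3/7 activation measured as luminescence from Caspase-Glo reagent (1 h, room temperature) after 16 h compound exposure of mouse N2a cells. AC50 values from Hill-equation concentration-response, scaled between DMSO and 10 uM staurosporine.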
A short description of assay [12]: Cellular Toxicity (caspase-3) NIH 3T3 (AID 666).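 Further: caspase signal read after 16 h compound exposure; 0% = DMSO basal and 100% = 100 µM tamoxifen stimulation.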 An outline of the steps: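 Caspase-Glo 3/7 luminescence reported caspase activation in 1000 NIH 3T3 cells/well after 16 h compound exposure at 37 C. DMSO set basal and 100 uM tamoxifen set 100% stimulation; concentration-response modeled with the Hill equation for AC50.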
Assay [13] can be described thus: Cellular Toxicity (caspase-3) Renal Proximal Tubule (AID 667).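 Further: cells exposed to compound for 16 hours at 37 °C before detection; 0% = DMSO basal and 100% = 10 µM staurosporine.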 The essentials: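 In qHTS format, rat primary proximal tubule cells seeded at 1000 per well are exposed to compounds for 16 hours at 37 °C. An increase in Caspase-Glo 3/7 luminescence indicates caspase activation.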
Assay [14] deals with 3',5'-cyclic-AMP phosphodiesterase 4B (Homo sapiens) (UniProt Q07343). Put plainly: qHTS Assay for Inhibitors of PDE-IV (AID 607; active means well fitted activation curve with a large enough effect in the main read-out, with a control signal flat, not every such curve was filed as active; further: % of control where 0% means no effect). The essentials: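 Live HEK293 cells with a modified cyclic nucleotide-gated (CNG) channel report intracellular cAMP via membrane-potential dye fluorescence (ex 535/em 590 nm). Endogenous PDE-IV was targeted. Compounds were tested at up to 22.9 uM final; RO 20-1724 100 uM served as control.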
Sequence of 3',5'-cyclic-AMP phosphodiesterase 4B (Homo sapiens) (Q07343 whole entry, looked up): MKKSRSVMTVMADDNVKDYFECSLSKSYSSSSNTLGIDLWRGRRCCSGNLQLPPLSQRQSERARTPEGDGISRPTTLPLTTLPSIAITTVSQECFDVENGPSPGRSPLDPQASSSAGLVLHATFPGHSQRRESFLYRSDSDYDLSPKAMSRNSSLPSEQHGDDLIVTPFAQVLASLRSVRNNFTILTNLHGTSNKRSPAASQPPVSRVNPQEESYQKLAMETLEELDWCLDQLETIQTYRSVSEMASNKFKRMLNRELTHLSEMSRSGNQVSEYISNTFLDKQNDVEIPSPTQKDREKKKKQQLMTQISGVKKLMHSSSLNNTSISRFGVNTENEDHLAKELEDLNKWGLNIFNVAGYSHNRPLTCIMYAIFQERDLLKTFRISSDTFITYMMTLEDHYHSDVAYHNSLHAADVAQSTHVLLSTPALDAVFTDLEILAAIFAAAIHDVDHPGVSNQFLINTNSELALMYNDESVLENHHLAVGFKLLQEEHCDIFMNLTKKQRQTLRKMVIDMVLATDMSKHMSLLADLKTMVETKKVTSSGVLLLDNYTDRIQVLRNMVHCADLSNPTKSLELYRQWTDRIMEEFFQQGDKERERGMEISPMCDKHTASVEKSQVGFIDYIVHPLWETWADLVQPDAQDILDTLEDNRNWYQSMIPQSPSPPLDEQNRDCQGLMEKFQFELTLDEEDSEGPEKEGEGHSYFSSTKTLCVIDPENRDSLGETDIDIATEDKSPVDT

The nature of assay [15]: Confirmation and Secondary Assay for Modulators of Hemoglobin Beta Chain Splicing at IVS2 654 locus (AID 910).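 Further: HeLa cells stably carrying EGFP split by mutant beta-globin IVS2-654 intron; % of control where 0% means no effect.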 The essentials: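 HeLa cells stably expressing EGFP interrupted by β-globin IVS2-654 intron, seeded overnight in Opti-MEM/2% FCS, then treated 2 days at 37 °C. Restored splicing read as total peak GFP intensity per well by laser scanning cytometry (488 nm excitation, 500–520 nm emission); 500 nM antisense PNA as control.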

The target in assay [16] is Cytochrome P450 2D6 (Homo sapiens) (UniProt P10635). Description: qHTS Assay for Inhibitors and Substrates of Cytochrome P450 2D6 (AID 891). Further: nearly all actives have a fitted effect of over 60% in size. Further: potency means the concentration at half of the fitted maximal effect.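 On activity change, negative = inhibition: luciferin methyl ether substrate demethylated by CYP2D6 with NADPH regeneration; on the % scale 0 is the no-effect control and ±100 the full control effect.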 The essentials:
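Luminescent read-out of luciferin formed by 5 nM human CYP2D6 demethylating 30 uM Luciferin-ME EGE (Km level) over 60 min at room temperature after NADPH regeneration addition. Data normalized to full inhibition by 1.43 uM quinidine.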

Assay [17] has as its target Cytochrome P450 3A4 (Homo sapiens) (UniProt P08684). Description: qHTS Assay for Inhibitors and Substrates of Cytochrome P450 3A4 (AID 884). Further: nearly all actives have a fitted effect of over 50% in size. Further: potency means the concentration at half of the fitted maximal effect. On activity change, negative = inhibition: on the % scale 0 is the no-effect control and ±100 the full control effect. The essentials: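 Luminescent readout of luciferin produced by CYP3A4 (20 nM) dealkylation of Luciferin-PPXE, 25 uM (its KM). NADPH-driven reaction ran 60 min at RT after 10 min compound preincubation; data scaled to 57 uM ketoconazole as 100% inhibition.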

Assay [18] deals with Cytochrome P450 2C9 (Homo sapiens) (UniProt P11712). Put plainly: qHTS Assay for Inhibitors and Substrates of Cytochrome P450 2C9 (AID 883). Further: potency means the concentration at half of the fitted maximal effect; nearly all actives have a fitted effect of over 60% in size. An outline of the steps: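 Human CYP2C9 (10nM) with Luciferin-H at 100uM (its KM) in 25mM KPO4; compound preincubated 10 min at 37C, then NADPH regeneration for 60 min at 37C. Luciferin read by luminescence after detection reagent; normalized to 57uM sulphaphenazole as full inhibition.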
Sequence of Cytochrome P450 2C9 (Homo sapiens) (P11712 whole entry, looked up): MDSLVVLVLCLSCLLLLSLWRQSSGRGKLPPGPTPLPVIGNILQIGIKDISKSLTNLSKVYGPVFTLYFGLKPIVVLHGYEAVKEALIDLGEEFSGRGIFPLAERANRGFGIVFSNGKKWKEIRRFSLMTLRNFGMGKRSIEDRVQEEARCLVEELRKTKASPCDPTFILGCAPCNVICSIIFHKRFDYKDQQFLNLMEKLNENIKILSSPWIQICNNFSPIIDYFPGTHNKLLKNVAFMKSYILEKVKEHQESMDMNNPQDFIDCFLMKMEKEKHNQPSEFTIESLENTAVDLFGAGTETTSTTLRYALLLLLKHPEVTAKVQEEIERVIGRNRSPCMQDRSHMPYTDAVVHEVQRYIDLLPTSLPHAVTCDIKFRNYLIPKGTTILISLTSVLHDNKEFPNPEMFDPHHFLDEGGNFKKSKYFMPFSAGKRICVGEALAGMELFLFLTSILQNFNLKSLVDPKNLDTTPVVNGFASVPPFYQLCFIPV

For assay [19], the target named is Cytochrome P450 2C19 (Homo sapiens) (UniProt P33261). Put plainly: qHTS Assay for Inhibitors and Substrates of Cytochrome P450 2C19 (AID 899). Further: potency means the concentration at half of the fitted maximal effect; nearly all actives have a fitted effect of over 60% in size. Conditions: recombinant CYP2C19, luciferin-H EGE luminescence. The essentials:
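5 nM human CYP2C19 with 10uM Luciferin-H EGE (at KM) in 50mM KPO4, compound preincubated 10 min at 37C, then NADPH regeneration for 60 min at 37C. Luciferin read by luminescence after detection reagent; normalized to 57uM ketoconazole as full inhibition.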

Values without a mark were called inactive. Inconclusive results are not listed. Calls of active or inactive are those of the source. Unless noted, the call rests on the fitted dose curve; in most records, active means well fitted curve in the direction sought with a large enough effect; inconclusive means small, poorly fitted or top-dose-only effect, or another doubt; inactive means no such curve, though single readings can be large; an effect the other way counts as inactive or inconclusive.

Sequence of Cytochrome P450 2D6 (Homo sapiens) (P10635 whole entry, looked up): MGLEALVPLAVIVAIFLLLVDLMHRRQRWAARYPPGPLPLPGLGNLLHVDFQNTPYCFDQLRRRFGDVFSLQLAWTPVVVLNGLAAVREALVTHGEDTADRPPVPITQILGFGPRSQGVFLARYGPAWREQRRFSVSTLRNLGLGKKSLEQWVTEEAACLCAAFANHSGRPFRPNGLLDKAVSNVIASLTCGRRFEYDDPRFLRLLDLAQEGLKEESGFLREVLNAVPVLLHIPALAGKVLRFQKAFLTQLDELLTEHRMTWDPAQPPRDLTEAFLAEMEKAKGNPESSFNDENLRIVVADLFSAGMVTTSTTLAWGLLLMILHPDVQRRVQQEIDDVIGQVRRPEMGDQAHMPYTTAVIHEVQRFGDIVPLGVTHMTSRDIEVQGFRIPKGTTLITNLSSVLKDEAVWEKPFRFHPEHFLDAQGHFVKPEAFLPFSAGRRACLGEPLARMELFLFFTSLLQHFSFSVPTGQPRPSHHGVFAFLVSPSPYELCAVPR
Sequence of Cytochrome P450 3A4 (Homo sapiens) (P08684 whole entry, looked up): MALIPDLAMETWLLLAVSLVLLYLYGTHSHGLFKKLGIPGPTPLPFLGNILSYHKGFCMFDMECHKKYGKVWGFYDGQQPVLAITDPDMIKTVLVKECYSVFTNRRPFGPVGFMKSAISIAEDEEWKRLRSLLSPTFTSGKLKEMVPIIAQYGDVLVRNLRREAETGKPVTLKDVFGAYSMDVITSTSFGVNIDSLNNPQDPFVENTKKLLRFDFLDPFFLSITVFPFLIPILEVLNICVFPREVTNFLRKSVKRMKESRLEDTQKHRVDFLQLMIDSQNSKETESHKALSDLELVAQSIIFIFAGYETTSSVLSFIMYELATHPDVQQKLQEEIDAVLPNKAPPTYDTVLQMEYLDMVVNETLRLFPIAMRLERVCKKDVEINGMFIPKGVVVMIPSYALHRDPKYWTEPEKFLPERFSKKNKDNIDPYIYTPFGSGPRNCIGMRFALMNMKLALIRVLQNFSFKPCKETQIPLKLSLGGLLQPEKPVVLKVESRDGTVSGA
Sequence of Cytochrome P450 2C19 (Homo sapiens) (P33261 whole entry, looked up): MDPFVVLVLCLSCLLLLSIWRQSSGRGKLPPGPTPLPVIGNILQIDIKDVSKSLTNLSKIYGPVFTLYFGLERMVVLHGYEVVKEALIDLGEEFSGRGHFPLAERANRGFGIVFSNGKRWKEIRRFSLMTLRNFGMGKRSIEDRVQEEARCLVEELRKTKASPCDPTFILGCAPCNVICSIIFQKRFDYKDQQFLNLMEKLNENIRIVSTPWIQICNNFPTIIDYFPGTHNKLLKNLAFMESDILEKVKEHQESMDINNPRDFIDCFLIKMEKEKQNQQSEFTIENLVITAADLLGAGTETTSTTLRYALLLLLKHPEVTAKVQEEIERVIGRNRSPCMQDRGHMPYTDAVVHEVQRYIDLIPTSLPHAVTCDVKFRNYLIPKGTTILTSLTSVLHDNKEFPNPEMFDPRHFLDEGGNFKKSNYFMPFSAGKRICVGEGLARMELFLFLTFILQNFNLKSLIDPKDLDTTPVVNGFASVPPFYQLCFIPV

Take `CC1=CC(=O)NS(=O)(=O)O1`: the outcome in [1], in assay [3], in [6], in [7], in [9] and in assay [11] was inactive. Also, the outcome in assay [12] and in [13] was inactive. The Potency entry in assay [2], in [4], in assay [5] and in assay [8] was “inactive” in each case. Further, the caspase-3 activation in assay [10] was -2.78%.
On to `N[C@H](CC(=O)O)C(=O)O`, for which the outcome in assay [14] was inactive.
For the compound `NC(N)=O`, the result in assay [1], in [3], in [6], in assay [7], in assay [9] and in assay [11] was inactive. The result in assay [12] and in assay [13] was inactive. The Potency result in assay [2], in [4], in assay [5], in assay [8] and in assay [15] was “inactive” throughout. Besides, the caspase-3 activation in assay [10] is 1.05%.
Take `CC[C@H]1OC(=O)[C@H](C)[C@@H](O[C@H]2C[C@@](C)(OC)[C@@H](O)[C@H](C)O2)C(C)[C@@H](O[C@@H]2O[C@H](C)C[C@H](N(C)C)[C@@H]2O)[C@](C)(OC)C[C@@H](C)C(=O)[C@H](C)[C@@H](O)[C@]1(C)O` (some centres not stated): the Potency result in [15] is “inactive”.
Same read-out and setting: under `Cc1cccc(C)c1NC(=O)C1CCCCN1C` (configuration not stated) stands “inactive”.
Take `CN1CCc2c(c3ccccc3n2Cc2ccccc2)C1`: in assay [16], the Potency was 3.16 µM (active). Moreover, in [15], the Potency entry is “inactive”.
With `Nc1ncnc2c1ncn2[C@H]1CC[C@@H](CO)O1`, the compound was called inactive in assay [1], in [3], in assay [6], in assay [7], in assay [9] and in assay [11]. For the same compound, the outcome in assay [12] and in [13] was inactive. Also, the Potency entry in assay [4], in assay [5], in assay [8] and in assay [15] was “inactive” each time. Besides, the caspase-3 activation in assay [10] is 2.37%.
Take `Cc1c(O)c(=O)ccn1C`: the activity change, negative = inhibition in assay [17] is -11.6% [at 11.4 µM]. Besides, the Potency entry in assay [16] is “inactive”.
Turning to `Cc1cc(-c2ccc(N=Nc3ccc4c(S(=O)(=O)O)cc(S(=O)(=O)O)c(N)c4c3O)c(C)c2)ccc1N=Nc1ccc2c(S(=O)(=O)O)cc(S(=O)(=O)O)c(N)c2c1O`, the Potency was 7.94 µM (active) in [18], 15.8 µM (active) in assay [17], 15.8 µM (active) in [16] and 0.199 µM (active) in assay [19].
With `Oc1cccc(O)c1O`, the outcome in assay [1], in assay [3], in assay [6], in [7], in [9] and in assay [11] was inactive. Moreover, the compound was called inactive in assay [12] and in [13]. For the same compound, the Potency entry in assay [2], in assay [4], in [5] and in assay [8] was “inactive” in each case. In [10], the caspase-3 activation is 1.35%.
Regarding `O=P(O)(O)O`, the compound was classed as inactive in assay [1], in [3], in [6], in assay [7], in [9] and in assay [11]. Moreover, the outcome in assay [12] and in assay [13] was inactive. Moreover, the Potency result in [2], in assay [4], in assay [5] and in assay [8] was “inactive” each time. For the same compound, the caspase-3 activation in [10] was -0.448%.
Consider `CCOC(=O)C1=C(COCCN)NC(C)=C(C(=O)OC)C1c1ccccc1Cl` (configuration not stated), for which, in assay [15], the Potency result is “inactive”.
As to `Nc1nccs1`, the call in assay [1], in assay [3], in assay [6], in assay [7], in [9] and in [11] was inactive. In addition, the result in [12] and in assay [13] was inactive. The Potency entry in assay [2], in assay [4], in [5], in [8] and in assay [15] was “inactive” in each case. Further, in [10], the caspase-3 activation is 0.166%.

(Values after PubChem BioAssay (NCATS).)
